Assay outcomes: PubChem, several laboratories
In the library only some 2.3% were active in any assay of this set; here they are far more common.
Jurkat NFkB inh – lowers PMA/ionomycin-induced NF-kB signal in Jurkat cells; PMA/ionomycin-induced NF-kB luciferase reporter, luminescence; inhibition, % at 4 µM; 330,000 tested, 0.53% active; AID 435003; in the data active = inhibition above about 50%
Gli-Sufu antag – antagonists of Gli-Sufu signaling | Sufu-KO-LIGHT fibroblasts, Gli luciferase reporter luminescence | inhibition, % at 5 µM | 340,000 tested, 0.74% active | AID 588413;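 active = inhibition above about 55%, limit read from the data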
Shn3 3UTR inh – Schnurri-3 reporter inhibition in Clone20 osteoblasts | Clone20 osteoblast Shn3 3'UTR firefly luciferase, 24 h | inhibition, % at 12.5 µM | 360,000 tested, 0.52% active | AID 588674;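 active = mean inhibition of at least 75% with every replicate also reaching 75%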
aSyn UTR inh – 5' untranslated region of α-synuclein, MLPCN primary screen. alpha-synuclein 5'UTR reporter, inhibitor activity. inhibition, % (tested at 7.5 µM). 300,000 tested, 0.82% active. AID 1813; in the data active = inhibition above about 60%;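 also: H4 neuroglioblastoma cells stably carrying SNCA 5'UTR luciferase fusion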
TAG inh – reduces triacylglycerol accumulation in H9c2 cells; inhibition, % at 12.5 µM; Nile Red lipid (TAG) fluorescence; cells loaded with 200 µM oleic acid; AID 651582; 230,000 tested, 0.66% active;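 active = pattern-corrected inhibition of lipid staining of at least 50% with the nuclear-stain viability signal not falling by more than 50%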
697 NFkB inh – inhibitors of the PMA/ionomycin-induced NF-kB reporter in 697 B cells; 697 B-cell NF-kB luciferase reporter, 16 h; inhibition, % at 4 µM; 330,000 tested, 0.33% active; in the data active = inhibition above about 35%
Jurkat NFkB conf – inhibitors of the PMA/ionomycin-induced NF-kB reporter in Jurkat cells, retest. shares compounds with Jurkat NFkB inh. 2,700 tested, 27% active. inhibition, % at 4 µM. AID 435020. Jurkat NF-kB luciferase, 16 h;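 active = inhibition reaching about 45% at 4 µM in either replicate, limit read from the data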
697 NFkB conf – lowers PMA/ionomycin-induced NF-kB signal in 697 B cells. 2,000 tested, 35% active. inhibition, % at 4 µM. 697 B-cell NF-kB luciferase, 16 h. AID 449746. shares compounds with 697 NFkB inh; in the data active = inhibition mostly above about 28%, no sharp cut-off; inactive = mostly below about 22%
Gli antag conf – confirmation of Gli-SUFU pathway antagonists. 2,500 tested, 40% active. inhibition, % at 5 µM. shares compounds with Gli-Sufu antag. Sufu-KO-LIGHT cells, Gli luciferase reporter, luminescence. AID 602428;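 active = mean inhibition at 5 µM reaching about 45%, limit read from the data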
SufuKO cytotox – cytotoxicity counter-screen for Gli-SUFU antagonists; shares compounds with Gli-Sufu antag; Sufu-KO-LIGHT cells cytotoxicity, ATP luminescence; cytotoxicity, % at 5 µM; 2,500 tested, 32% active; AID 651994;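 active = mean cytotoxicity at 5 µM above about 25%, limit read from the data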;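 also: cells exposed to compound overnight for roughly 16 to 18 hours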
Wnt3a counter – inhibits Wnt3a reporter, counter-screen for Gli-SUFU antagonists. shares compounds with Gli-Sufu antag. Wnt-LIGHT cells, Wnt3a-driven luciferase reporter, luminescence. inhibition, % at 6.25 µM. 2,500 tested, 20% active. AID 651995;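 active = mean inhibition above about 25%, limit read from the data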
Each line names hits and unclear results; the compound was inactive in the other large screens (follow-up assays come after a bar, where shown).

CCc1ccc(NC(=O)[C@H](Cc2c[nH]c3ccccc23)NC(=O)[C@@H]2Cc3ccccc3CN2)cc1	none (no result: TAG inh) | 697 NFkB conf inactive
CC(=O)c1cc2c(C)c(C(=O)c3ccccc3)oc2cc1O	none | Jurkat NFkB conf inactive | 697 NFkB conf inactive
CCC(O)C1CCN(C(=O)c2cc(COc3ccc4ncccc4c3)on2)CC1 (stereo not drawn)	Jurkat NFkB inh 56, Gli-Sufu antag 73, Shn3 3UTR inh 88 (no result: TAG inh) | Jurkat NFkB conf 67 | Gli antag conf 65 | SufuKO cytotox inactive | Wnt3a counter 40
C/C(=N\NC(=O)C(c1ccccc1)c1ccccc1)c1ccccn1	Jurkat NFkB inh 79, Gli-Sufu antag 89, Shn3 3UTR inh 88, aSyn UTR inh 80 (no result: TAG inh) | Jurkat NFkB conf inactive | Gli antag conf 56 | SufuKO cytotox 31 | Wnt3a counter 37
CC1(C)CC(=O)c2c(O)cc(OCc3ccc(Br)cc3)cc2O1	Gli-Sufu antag 96 (no result: TAG inh) | Jurkat NFkB conf inactive | Gli antag conf inactive | SufuKO cytotox inactive | Wnt3a counter inactive
Cc1ccc(Nc2nc(-c3c(C)nc4ncccn34)cs2)cc1	Jurkat NFkB inh 68, Gli-Sufu antag 57, aSyn UTR inh 84 (no result: TAG inh) | Jurkat NFkB conf 49 | Gli antag conf 64 | SufuKO cytotox 62 | Wnt3a counter inactive
CCOC(=O)CSc1nc2cc(OC)ccc2cc1C#N	none | Jurkat NFkB conf inactive
COc1ccc(N2CCc3c(C)nc4c(OC)cc(OC)cc4c32)cc1	Jurkat NFkB inh 51 | Jurkat NFkB conf inactive | Gli antag conf inactive | SufuKO cytotox inactive | Wnt3a counter inactive
CC(Nc1ncnc2ccccc12)c1ccccc1 (stereo not drawn)	Jurkat NFkB inh 50, Gli-Sufu antag 63, Shn3 3UTR inh 88 (no result: TAG inh) | Jurkat NFkB conf 63 | Gli antag conf 73 | SufuKO cytotox 34 | Wnt3a counter 41
C/C(=N\NC(=O)C1COc2ccccc2O1)c1ccc(C)o1 (stereo not drawn)	none
O=[N+]([O-])c1ccc(C=NNc2ccccc2)cc1	none (no result: Jurkat NFkB inh, aSyn UTR inh, 697 NFkB inh)
CCOC(=O)CSc1nc2cc3c(cc2cc1C#N)OCCO3	none | Jurkat NFkB conf inactive | 697 NFkB conf inactive
CCN1C(=O)[C@@H]2[C@@H](c3ccc(-c4ccc(OC)cc4)cc3)N3CCC[C@@]3(C(=O)OC)[C@@H]2C1=O	none
C#Cc1cccc(-n2nnc(C(C)=O)c2C)c1	none
S=C(Nc1cccc(Cl)c1)N(CCCN1CCCC1)Cc1cccn1Cc1ccc(Cl)cc1	none
O=c1[nH]cc(S(=O)(=O)c2ccccc2)[nH]1	none (no result: TAG inh)
CC1(c2ccc3ccccc3c2)NC(=O)N(CC(=O)N2CCN(Cc3ccc(C#N)cc3)CC2)C1=O (stereo not drawn)	Jurkat NFkB inh 58, Gli-Sufu antag 68, Shn3 3UTR inh 88, 697 NFkB inh 48 (no result: aSyn UTR inh) | Jurkat NFkB conf 68 | 697 NFkB conf 103 | Gli antag conf 71 | SufuKO cytotox inactive | Wnt3a counter 32
COc1c(Cl)cnn(-c2ccc(C)cc2)c1=O	none (no result: TAG inh)
CCOC(=O)C1(C)CCCCCN1C(=O)c1ccco1 (stereo not drawn)	none (no result: Jurkat NFkB inh, Gli-Sufu antag, aSyn UTR inh, 697 NFkB inh)
O=C(Nc1ccc(N2CCCCC2)cc1)c1ccc(F)cc1	none | Jurkat NFkB conf inactive
CCN1/C(=C/C=C/c2oc3ccc(-c4ccccc4)cc3[n+]2CC)Oc2ccc(-c3ccccc3)cc21	Jurkat NFkB inh 98, Gli-Sufu antag 88, Shn3 3UTR inh 96, aSyn UTR inh 140, 697 NFkB inh 48 | Jurkat NFkB conf inactive | 697 NFkB conf inactive | Gli antag conf 90 | SufuKO cytotox 35 | Wnt3a counter 39
C=CCNC(=O)c1ccc(-c2nc(-c3ccccc3)cs2)cc1	none | 697 NFkB conf inactive
C=CCn1c(SCc2c(C)noc2C)nc2ccccc2c1=O	Jurkat NFkB inh 78, aSyn UTR inh 80 (no result: TAG inh) | Jurkat NFkB conf 52 | Gli antag conf 54 | SufuKO cytotox 58 | Wnt3a counter inactive
CN(C)c1ccc(/C=C/c2cccc[n+]2[O-])cc1	none
CCCCC[n+]1cccc2c3ccccc3ccc21	Jurkat NFkB inh 52, Gli-Sufu antag 74, 697 NFkB inh 60 | Jurkat NFkB conf inactive | 697 NFkB conf 42 | Gli antag conf 85 | SufuKO cytotox 27 | Wnt3a counter 33
COc1ccc(CCNc2c(C)c(C)nc3ncnn23)cc1	Jurkat NFkB inh 70, Gli-Sufu antag 72, Shn3 3UTR inh 81, 697 NFkB inh 89 (no result: TAG inh) | Jurkat NFkB conf 65 | 697 NFkB conf 54 | Gli antag conf 70 | SufuKO cytotox 45 | Wnt3a counter 28
CCCC(=O)NC(c1ccc(C)cc1)c1ccc2cccnc2c1O (stereo not drawn)	Jurkat NFkB inh 52, Gli-Sufu antag 89, TAG inh 61 | Jurkat NFkB conf 86 | Gli antag conf 85 | SufuKO cytotox 50 | Wnt3a counter 87
COc1ccc(N2CCN(C(=O)c3ccc(C)c(NC(=O)c4ccco4)c3)CC2)cc1	none
C/C(=N\NC(=O)C1COc2ccccc2O1)c1ccccn1 (stereo not drawn)	Jurkat NFkB inh 73, Gli-Sufu antag 89, aSyn UTR inh 98 (no result: TAG inh) | Jurkat NFkB conf inactive | Gli antag conf 73 | SufuKO cytotox 44 | Wnt3a counter 53
CCOc1ccc(-c2cn3ccccc3n2)cc1	none (no result: aSyn UTR inh) | Jurkat NFkB conf inactive
CCCCC(=O)NC(c1ccc(N(CC)CC)cc1)c1ccc2cccnc2c1O (stereo not drawn)	Jurkat NFkB inh 64, Gli-Sufu antag 93, Shn3 3UTR inh 94, aSyn UTR inh 68 (no result: TAG inh) | Jurkat NFkB conf 76 | Gli antag conf 88 | SufuKO cytotox 44 | Wnt3a counter 92
CCn1c(/C=C/Nc2ccccc2)[n+](CC)c2cc(Cl)c(Cl)cc21	Jurkat NFkB inh 70, Gli-Sufu antag 66, Shn3 3UTR inh 88 (no result: TAG inh) | Jurkat NFkB conf inactive | Gli antag conf 61 | SufuKO cytotox inactive | Wnt3a counter inactive
